Read-out in assay [1]: Thrombomodulin, THBD (gene 7056)
Briefly: BSK_CASM3C_Thrombomodulin: BioMAP Diversity Plus: CASM3C Assay for Thrombomodulin Biomarker Activity (AID 2283051).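 Also: thrombomodulin protein level measured by ELISA 24 h after dosing.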 The settings on record: primary human coronary artery smooth muscle cells; actives raise or lower the signal.

Read-out in assay [2]: Tissue Factor, F3 (gene 2152)
Put plainly: BSK_CASM3C_TissueFactor: BioMAP Diversity Plus: CASM3C Assay for Tissue Factor Biomarker Activity (AID 2283052).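 Also: cell surface tissue factor protein level read by ELISA.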 The note with it: primary human coronary artery smooth muscle cells; actives raise or lower the signal.

Read-out in assay [3]: Interferon-gamma inducible Protein 10 (IP10), CXCL10 (gene 3627)
Put plainly: BSK_hDFCGF_IP10: BioMAP Diversity Plus: hDFCGF Assay for Interferon-gamma inducible Protein 10 (IP10) Biomarker Activity (AID 2283053). The settings on record: primary human foreskin fibroblasts; actives raise or lower the signal. The gist of the method: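 Primary human foreskin fibroblasts exposed to chemicals for 24 h. IP-10 measured by ELISA; changes fitted bidirectionally against DMSO baseline.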

Read-out in assay [4]: Urokinase-type plasminogen activator receptor (uPAR), PLAUR (gene 5329)
Briefly: BSK_CASM3C_uPAR: BioMAP Diversity Plus: CASM3C Assay for Urokinase-type plasminogen activator receptor (uPAR) Biomarker Activity (AID 2283054).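 Also: cell-surface uPAR protein level quantified by ELISA.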 The note with it: primary human coronary artery smooth muscle cells; actives raise or lower the signal.

Read-out in assay [5]: Vascular cell adhesion molecule 1 (VCAM1), VCAM1 (gene 7412)
Put plainly: BSK_CASM3C_VCAM1: BioMAP Diversity Plus: CASM3C Assay for Vascular cell adhesion molecule 1 (VCAM1) Biomarker Activity (AID 2283055).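 Also: VCAM-1 protein level quantified by ELISA on the cells.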 The settings on record: primary human coronary artery smooth muscle cells; actives raise or lower the signal.

Read-out in assay [6]: Collagen III, COL3A1 (gene 1281)
Put plainly: BSK_hDFCGF_CollagenIII: BioMAP Diversity Plus: hDFCGF Assay for Collagen III Biomarker Activity (AID 2283056). The settings on record: primary human foreskin fibroblasts; actives raise or lower the signal. Summed up:
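hDFCGF primary human dermal fibroblasts; 24 h chemical exposure; collagen III by ELISA; bidirectional curve fit vs DMSO baseline (gain or loss of signal).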

Read-out in assay [7]: Epidermal growth factor receptor (EGFR), EGFR (gene 1956)
Briefly: BSK_hDFCGF_EGFR: BioMAP Diversity Plus: hDFCGF Assay for Epidermal growth factor receptor (EGFR) Biomarker Activity (AID 2283057). The settings on record: primary human foreskin fibroblasts; actives raise or lower the signal. The gist of the method:
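Primary human foreskin fibroblasts (hDFCGF system), sampled 24 h after dosing; EGFR quantified by ELISA. Bidirectional fit relative to DMSO baseline; SRB total-protein staining in parallel cultures for cytotoxicity.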

Read-out in assay [8]: Interleukin-8 (IL8), CXCL8 (gene 3576)
Briefly: BSK_hDFCGF_IL8: BioMAP Diversity Plus: hDFCGF Assay for Interleukin-8 (IL8) Biomarker Activity (AID 2283058). The settings on record: primary human foreskin fibroblasts; actives raise or lower the signal. The gist of the method:
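ELISA read-out of IL-8 from primary human foreskin fibroblast cultures taken 24 h after dosing; values are bidirectional fits relative to DMSO vehicle.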

Assay [9] is described as follows: BSK_hDFCGF_Proliferation: Cell Proliferation Assessment in the BioMAP Diversity Plus: hDFCGF Assay (AID 2283059).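 Also: curves fitted for both rise and fall of signal versus DMSO baseline.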 The note with it: primary human foreskin fibroblasts. Summed up: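 This proliferation readout used SRB total-protein staining of human foreskin fibroblasts […], normalized to DMSO with bidirectional curve fitting.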
Read-out in assay [10]: Macrophage colony-stimulating factor (MCSF), CSF1 (gene 1435)
Briefly: BSK_hDFCGF_MCSF: BioMAP Diversity Plus: hDFCGF Assay for Macrophage colony-stimulating factor (MCSF) Biomarker Activity (AID 2283060). The settings on record: primary human foreskin fibroblasts; actives raise or lower the signal. Summed up:
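ELISA read-out of M-CSF in human dermal foreskin fibroblast cultures, 24 h after chemical dosing; gain or loss of signal fitted bidirectionally relative to DMSO baseline.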

Assay [11] is described as follows: BSK_hDFCGF_SRB: Viability Assessment in the BioMAP Diversity Plus: hDFCGF Assay (AID 2283061).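 Also: cells exposed to compound for 24 h before the read.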 The settings on record: primary human foreskin fibroblasts. The gist of the method: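 Primary human foreskin fibroblasts; 24 h post-dose; fixed 10% TCA, stained 0.1% SRB, A560 read; total protein as overt cytotoxicity measure; curves fit bidirectionally vs DMSO control.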

Read-out in assay [12]: TIMP metallopeptidase inhibitor 1 (TIMP1), TIMP1 (gene 7076)
Briefly: BSK_hDFCGF_TIMP1: BioMAP Diversity Plus: hDFCGF Assay for TIMP metallopeptidase inhibitor 1 (TIMP1) Biomarker Activity (AID 2283062). The note with it: primary human foreskin fibroblasts; actives raise or lower the signal. Summed up: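 ELISA readout of TIMP-1 from human dermal foreskin fibroblast cultures 24 h post-dosing. Curves were fitted in both directions against DMSO baseline, with SRB total-protein staining in parallel cultures as a cytotoxicity check.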

Read-out in assay [13]: Monokine induced gamma interferon (MIG), CXCL9 (gene 4283)
Briefly: BSK_hDFCGF_MIG: BioMAP Diversity Plus: hDFCGF Assay for Monokine induced gamma interferon (MIG) Biomarker Activity (AID 2283063). The settings on record: primary human foreskin fibroblasts; actives raise or lower the signal. Summed up: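 Fibroblasts (human foreskin, primary) dosed, 24 h, MIG by ELISA; fit bidirectional vs DMSO.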

Read-out in assay [14]: Matrix Metallopeptidase 1 (MMP1), MMP1 (gene 4312)
Put plainly: BSK_hDFCGF_MMP1: BioMAP Diversity Plus: hDFCGF Assay for Matrix Metallopeptidase 1 (MMP1) Biomarker Activity (AID 2283064). The note with it: primary human foreskin fibroblasts; actives raise or lower the signal. The gist of the method:
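Primary human foreskin fibroblasts in the hDFCGF system were dosed with test chemical, and MMP1 was measured by ELISA 24 h later. Values come from bidirectional curve fitting against the DMSO baseline.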

Read-out in assay [15]: Vascular cell adhesion molecule 1 (VCAM1), VCAM1 (gene 7412)
Briefly: BSK_hDFCGF_VCAM1: BioMAP Diversity Plus: hDFCGF Assay for Vascular cell adhesion molecule 1 (VCAM1) Biomarker Activity (AID 2283065).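 As to AC50: VCAM-1 protein level quantified by ELISA after 24 h chemical exposure.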 The note with it: primary human foreskin fibroblasts; actives raise or lower the signal. The gist of the method:
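ELISA read-out of VCAM-1 on human skin fibroblasts, 24 h post-dose; gain or loss of signal fitted bidirectionally against DMSO baseline.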

Read-out in assay [16]: Plasminogen activator inhibitor-1 (PAI1), SERPINE1 (gene 5054)
Put plainly: BSK_hDFCGF_PAI1: BioMAP Diversity Plus: hDFCGF Assay for Plasminogen activator inhibitor-1 (PAI1) Biomarker Activity (AID 2283066). The settings on record: primary human foreskin fibroblasts; actives raise or lower the signal. The gist of the method: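 Human foreskin fibroblast primary cells, 24 h chemical exposure; PAI-1 measured by ELISA. Bidirectional fitting relative to DMSO; parallel cultures stained with SRB for total protein to flag overt cytotoxicity.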

Read-out in assay [17]: Intercellular Adhesion Molecule 1 (ICAM1), ICAM1 (gene 3383)
Briefly: BSK_KF3CT_ICAM1: BioMAP Diversity Plus: KF3CT Assay for Intercellular Adhesion Molecule 1 (ICAM1) Biomarker Activity (AID 2283067). The note with it: primary human keratinocytes with fibroblasts; actives raise or lower the signal. Summed up:
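ELISA readout of ICAM-1; KF3CT human skin co-culture (keratinocytes + foreskin fibroblasts), 24 h post-dose; gain/loss fit vs DMSO baseline.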

Read-out in assay [18]: Interferon-gamma inducible Protein 10 (IP10), CXCL10 (gene 3627)
Put plainly: BSK_KF3CT_IP10: BioMAP Diversity Plus: KF3CT Assay for Interferon-gamma inducible Protein 10 (IP10) Biomarker Activity (AID 2283068). The settings on record: primary human keratinocytes with fibroblasts; actives raise or lower the signal. Summed up:
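Signal is secreted/surface IP-10 by ELISA in a human primary skin co-culture of keratinocytes and foreskin fibroblasts, taken 24 h post-dosing; DMSO served as negative control.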

Assay [19] is described as follows: BSK_KF3CT_SRB: Viability Assessment in the BioMAP Diversity Plus: KF3CT Assay (AID 2283069).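 Also: total protein by sulforhodamine B staining as a cytotoxicity measure; read 24 h after compound addition.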 The settings on record: primary human keratinocytes with fibroblasts. The gist of the method: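 Human primary keratinocyte plus foreskin fibroblast co-culture exposed to chemicals for 24 h. Total protein measured by 0.1% sulforhodamine B staining after 10% TCA fixation, read at 560 nm; bidirectional fitting versus DMSO baseline.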

Read-out in assay [20]: Interleukin-1 alpha (IL1a), IL1A (gene 3552)
Briefly: BSK_KF3CT_IL1a: BioMAP Diversity Plus: KF3CT Assay for Interleukin-1 alpha (IL1a) Biomarker Activity (AID 2283070). The settings on record: primary human keratinocytes with fibroblasts; actives raise or lower the signal. The gist of the method:
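Human keratinocyte plus foreskin fibroblast primary co-culture, sampled 24 h after chemical dosing. IL-1a measured by ELISA; responses fitted bidirectionally against DMSO baseline (negative control), so gain or loss of signal both count.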

The structures appear in SMILES notation. Activity calls are given as the source filed them. The calls were made as follows: active = hit-call score of the fitted dose curve at least 0.9, where 1 is the maximum; inactive = score below 0.9.

For the compound `Cc1[nH]c(=O)n(C(C)(C)C)c(=O)c1Cl`, the result in assay [1], in [2], in assay [3], in assay [4], in [5] and in assay [6] was inactive. The result in assay [7], in [8], in [9], in assay [10], in assay [11] and in assay [12] was inactive. Besides, the result in assay [13], in [14], in [15], in assay [16], in assay [17] and in assay [18] was inactive. Besides, the result in assay [19] and in [20] was inactive.
As for `O=[N+]([O-])/N=C1\NCCN1Cc1ccc(Cl)nc1`, the outcome in assay [1], in assay [2], in assay [3], in [4], in assay [5] and in assay [6] was inactive. In addition, the outcome in assay [7], in [8], in [9], in assay [10], in assay [11] and in [12] was inactive. Further, the result in assay [13], in [14], in [15], in assay [16], in assay [17] and in assay [18] was inactive. For the same compound, the outcome in assay [19] and in assay [20] was inactive.
As to `O=S1OCC2C(CO1)C1(Cl)C(Cl)=C(Cl)C2(Cl)C1(Cl)Cl` (centres undefined), the AC50 (in general, the midpoint of the concentration-response curve, whichever way the signal moves) is 14.3 µM (active) in assay [1]; 29.5 µM (active) in assay [3]; 36.6 µM (active) in [4]; 25.8 µM (active) in assay [5]; 22.5 µM (active) in [6]; 33.8 µM (active) in assay [8]. Further, the AC50 was 23.2 µM (active) in [9]; 24.2 µM (active) in assay [10]; 26.7 µM (active) in [11]; 32 µM (active) in [12]; 37.6 µM (active) in [13]; 36.7 µM (active) in [14]. Also, the half-maximal activity concentration (AC50) in assay [15] was 33.5 µM (active); in assay [17], 31.9 µM (active); in assay [18] it was 29.9 µM (active); in assay [19], 29.5 µM (active); in [20], 29.1 µM (active). The outcome in [2] and in assay [7] was inactive.
For `CN1CSC(=S)N(C)C1`, the outcome in [1], in assay [2], in [4], in [6], in assay [7] and in assay [8] was inactive. Further, the result in [11], in assay [12], in [14], in assay [17], in assay [18] and in assay [19] was inactive. Besides, in assay [20], the result was inactive. Besides, the AC50 in assay [3] is 16 µM (active); in assay [5], 20 µM (active); in assay [9] it was 13.5 µM (active); in [10], 10.6 µM (active); in assay [13], 14.1 µM (active); in [15], 9.28 µM (active). Further, the half-maximal activity concentration (AC50) in assay [16] was 24.2 µM (active).
